Screening data: PubChem, several laboratories
Sampled rows, rich in hits. Any-hit rate of the full collection: about 4.2%.
AHR activator – AHR activators, primary screen, cell-based, luminescence, luciferase reporter, human; AHR-responsive luciferase reporter cells; Aryl hydrocarbon receptor (Homo sapiens), P35869; activation, % at 5 µM; AID 2796, 2010; hit rate 2.5% among 320,000; in the data active = activation above about 47%;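 note: 0% = vehicle wells and 100% = reference agonist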
MITF TRPM1 HTS – activators of MITF-driven TRPM1 promoter reporter, primary screen, cell-based, SK-MEL-5, luciferase, single point | SK-MEL-5 TRPM1-promoter luciferase, 24 h; % of positive control, neutral wells = 0 | hit rate 0.75% among 300,000 | activation, % at 12.5 µM | AID 588334, 2011;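 active = mean activation of at least 80% with every replicate also reaching 80%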;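 note: 0% = neutral control wells and 100% = parthenolide positive control wells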
esBAF inh – Bmi1 luciferase reporter increase in mESCs, primary screen, esBAF inhibitor project, mouse ES cells, Bmi1 luciferase knock-in, single point | 24 h; 100% = twice the neutral-well signal | reporter increase, % at 12.5 µM | hit rate 2% among 350,000 | AID 602393, 2012; in the data active = activation above about 40%;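 note: 0% = median of the plate's neutral control wells and 100% = double that signal; a rise in the Bmi1 reporter signal indicates esBAF inhibition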
GAA850 FXN act – FXN promoter activators, primary screen, cell-based, luciferase luminescence, HEK293 lucGAA850 | hit rate 0.56% among 360,000 | AID 540364, 2011 | HEK293 lucGAA850 FXN promoter luciferase reporter, 24 h; percent of 10 µM SAHA response | activation, % at 6 µM;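 active = activation above the average of all compounds screened plus 3 SD, cutoff fixed separately per campaign, cut at about 7.5% in these data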;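 note: 0% = DMSO wells and 100% = 10 µM SAHA wells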
Wnt act – Wnt/beta-catenin pathway activators, primary screen, cell-based, plate reader, single point. Wnt/beta-catenin reporter cell assay, activator. activation, % at 9.35 µM. hit rate 1.2% among 300,000. AID 743398, 2014; in the data active = activation above about 30%, passing the limit was not always enough;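 note: 0% = neutral control wells and 100% = positive control wells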
The depositor's hits bear a star; ? = inconclusive; / = no result given.

SMILES	AHR activator	MITF TRPM1 HTS	esBAF inh	GAA850 FXN act	Wnt act
CCn1c2ccccc2c2cc(N=C3SC(CC(=O)Nc4ccccc4OC)C(=O)N3CCOC)ccc21 (stereo not drawn)	62.3*	-5.2	2.9	-1.1	-11.1
COc1ccc(NC(=O)Nc2ccc3c(c2)C(=O)N([C@H](C)CO)C[C@H](C)[C@@H](CN(C)CC2CCCCC2)OCCCC[C@H](C)O3)cc1	/	/	-1.3	/	/
C[C@H](CO)N1C[C@H](C)[C@@H](CN(C)C(=O)Nc2ccc(F)cc2)Oc2c(NS(=O)(=O)c3cccs3)cccc2C1=O	/	/	3.2	/	/
O=C(C[C@H]1C=C[C@@H](NC(=O)CC2CC2)[C@@H](CO)O1)NCc1ccc(Cl)cc1	/	/	0.6	/	/
O=C(NC1Cc2ccccc2C1)[C@@H]1[C@@H](CO)[C@@H]2Cn3c(cccc3=O)[C@H]1N2C(=O)CC1CC1	/	/	0.4	/	/
COCCCNc1ccn2nc(-c3ccccc3)cc2n1	/	/	-62.0	-3.8	-20.6
C[C@H](CO)N1C[C@H](C)[C@H](CN(C)C(=O)NC2CCCC2)Oc2ncc(-c3ccccc3F)cc2C1=O	/	/	-3.5	/	/
O=C(Nc1ccccc1F)c1ccc2sc([C@H]3C[C@H](O)[C@@H](CO)O3)nc2c1	/	/	55.4*	0.1	-3.0
O=C(Nc1nc2c(F)cccc2s1)C1CC1	47.6*	44.0	37.4	-0.8	22.5
CC1=CC(C)(C)N(C(=O)CN2C(=O)c3ccccc3C2=O)c2ccc(C)cc21	-0.5	-0.7	2.5	0.7	/
C[C@H](CO)N1C[C@H](C)[C@H](CN(C)Cc2ccc(C(F)(F)F)cc2)Oc2ccc(NS(=O)(=O)c3cccs3)cc2CC1=O	/	/	-3.6	/	/
COc1ccc(/C=C/c2cc(O)cc(OC3OC(CO)C(O)C(O)C3O)c2)cc1 (stereo not drawn)	/	116.8*	-34.0	2.8	49.4*
COc1ccccc1N=Nc1c(C)[nH][nH]c1=O	-0.5	0.4	1.9	2.8	-0.1
C/C(=N\NC(=O)c1ccc2c(c1)OCO2)c1ccc2c(c1)OCO2	26.5	17.8	52.1*	0.4	18.1
Cc1ccccc1CNC(=O)Nc1ccc(Cl)cc1	-0.2	63.1	60.9*	3.9	10.2
CCCCN(CC)C(=O)c1cc2cc3ccc(OC)cc3nc2o1	7.1	73.2	88.2*	5.4	58.3*
COc1ccc(OCc2cc(C(=O)N(C)Cc3cc(C4CC4)n[nH]3)no2)c(Cl)c1	8.5	90.3*	68.2*	3.5	18.1
COc1ccc(S(=O)(=O)Nc2ccc3c(c2)C(=O)N([C@H](C)CO)C[C@@H](C)[C@H](CN(C)Cc2ccc(C(=O)O)cc2)OCCCC[C@@H](C)O3)cc1	/	/	4.4	/	/
O=C(NCC1CC1)[C@H]1[C@H](CO)[C@H]2Cn3c(ccc(C4=CCCC4)c3=O)[C@@H]1N2CCC(F)(F)F	/	/	1.4	/	/
Cc1ccc(C(=O)Nc2nc3ccccc3n2CCN2CCCC2)cc1	47.1*	49.8	-5.0	5.0	-2.6
Cc1nn(-c2ccccc2)c(N)c1-c1ccccc1	3.2	114.3*	66.9*	5.5	?
CO[C@@H]1CN(C)C(=O)c2ccc(NS(=O)(=O)c3cn(C)cn3)cc2OC[C@@H](C)N(C)C[C@@H]1C	/	/	-1.4	/	/
O=C(Nc1cccc(-c2csc(Nc3ccccc3)n2)c1)c1cc([N+](=O)[O-])cc(C(F)(F)F)c1	31.1	14.8	18.2	-1.8	-1.4
COc1ccc(S(=O)(=O)Nc2ccc3c(c2)C(=O)N([C@H](C)CO)C[C@@H](C)[C@@H](CN(C)C(=O)c2ccncc2)OCCCC[C@@H](C)O3)cc1	/	/	3.7	/	/
COC(=O)[C@H]1[C@H](CO)[C@H]2Cn3c(ccc(/C=C/c4ccccc4)c3=O)[C@H]2N1CC1CCCCC1	/	/	7.5	/	/
SMILES	AHR activator	MITF TRPM1 HTS	esBAF inh	GAA850 FXN act	Wnt act
CCn1c(C)cc(C=C2C(=O)c3ccccc3C2=O)c1C	/	5.5	/	1.4	9.5
C[C@@H]1CN([C@@H](C)CO)S(=O)(=O)c2ccc(C#Cc3ccccc3)cc2O[C@@H]1CN(C)S(=O)(=O)c1cn(C)cn1	/	/	1.1	/	/
Nc1c2c(nc3ccc(Br)cc13)N(Cc1ccccc1)CC2	49.7*	0.8	/	1.3	-1.9
CCSc1nc2c([nH]c3ccccc32)c(=O)n1C	36.8	-5.0	-7.4	0.0	0.5
Cc1cc2nc3c(=O)n(CCc4ccccc4)c(=O)[nH]c3nc2cc1N	8.2	/	/	1.5	-1.9
Cc1[nH]c2ccccc2c1/C=C/c1nc2ccccc2c(=O)n1CCO	52.1*	19.4	37.5*	-4.8	5.4
C[C@H]1CN([C@@H](C)CO)C(=O)c2cccc(NS(=O)(=O)c3cccs3)c2O[C@H]1CN(C)C(=O)NC1CCCCC1	/	/	1.6	/	/
COCC#Cc1ccc2c(c1)O[C@@H](CN(C)S(=O)(=O)c1ccc(C)cc1)[C@H](C)CN([C@@H](C)CO)S2(=O)=O	/	/	5.0	/	/
O=C(C[C@H]1CC[C@H](NC(=O)NC2CCCC2)[C@H](CO)O1)NCc1ccc(F)cc1	/	/	0.2	/	/
CC1(C)Cc2c(sc3nc(-c4cc5ccccc5o4)n(N)c(=O)c23)CO1	3.6	129.4*	48.3*	3.5	/
Nc1ccc(Oc2ncccn2)c(Cl)c1	3.2	-9.1	-3.3	1.1	1.2
CCCC(=O)Nc1ccc(C(=O)NN=C(C2CC2)C2CC2)cc1	18.9	14.6	3.6	-0.1	-1.1
COc1ccccc1NC(=O)c1nn(C)c(C(=O)Nc2ccccc2OC)c1[N+](=O)[O-]	58.8*	17.0	-0.1	1.4	0.2
COc1ccc(NC(=O)N(C)C[C@H]2Oc3ccc(NC(=O)Nc4ccc5c(c4)OCO5)cc3C(=O)N([C@@H](C)CO)C[C@@H]2C)cc1	/	/	-4.4	/	/
CCSc1nnc(NC(=O)c2cccc3ccccc23)s1	51.9*	1.3	0.6	0.3	0.2
COc1cccc(-c2ncc3ccccn23)c1	14.0	57.0	51.7*	4.6	4.1
COc1ccc(OC)c(NC(=O)c2cc3ccccc3cc2OC)c1	7.5	29.2	12.9	3.4	3.3
C[C@@H]1CN([C@H](C)CO)C(=O)c2cccc(NS(=O)(=O)c3ccc(F)cc3)c2O[C@H]1CN(C)CC1CC1	/	/	-0.2	/	/
CCOC(=O)Cc1csc(NC(=O)c2ccc(C)cc2)n1	3.0	18.8	/	-0.8	2.4
CCOc1ccccc1NC(=O)Cn1nnc(C(=O)Nc2ccccc2Cl)c1N	/	14.5	/	2.8	/
CC1=Nc2ccccc2/C1=C\c1sc(Nc2ccc(C)cc2)nc1O	79.1*	-16.7	/	-1.1	-6.6
Cc1cc(C(=O)COC(=O)c2ccc(NC(=O)CC#N)cc2)c(C)n1-c1ccc(OC(F)F)cc1	1.2	-1.5	/	3.2	-1.5
Nc1c(C(=O)Nc2ccc3c(c2)OCCO3)nnn1Cc1cccc(Br)c1	21.2	102.0*	55.0*	2.0	42.2*
Cc1cc(Cl)cc2c(N=Nc3ccccc3C(=O)O)c(O)[nH]c12	7.6	13.5	15.7	2.0	4.1
CCCOC(=O)c1ccc(NC(=O)C(CC)CC)cc1	-1.0	31.2	50.9*	6.8	/
O=C(NC(=S)Nc1nc2c(ccc3ccccc32)s1)c1cccs1	67.4*	-15.8	/	0.8	/
